From PubChem BioAssay
Compounds with a hit are over-represented: about 1.5% of the library has one in this group of screens.
MCL1 BIM primary: inhibitors of MCL1 binding to BIM-BH3, primary screen, biochemical, fluorescence polarization. GST-MCL1 / FITC-Bim-BH3 fluorescence polarization. inhibition, % at 10.9 µM. 320,000 tested, 0.68% active. Induced myeloid leukemia cell differentiation protein Mcl-1 (Homo sapiens), Q07820;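 active = inhibition above the mean inhibition of all tested compounds plus 3 SD, set per campaign, cut at about 40% in these data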;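 also: 0% = DMSO wells and 100% = unlabeled Bim-BH3 peptide control; higher means more loss of mP so more displacement of Bim peptide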
Bcl-xL primary: inhibitors of human Bcl-xL, primary screen, biochemical, fluorescence polarization, HTS | Bcl-2-like protein 1 (Homo sapiens), Q07817 | GST-Bcl-xL / FITC-Bim BH3 peptide fluorescence polarization | inhibition, % at 10.9 µM | 320,000 tested, 0.7% active | AID 2129, 2009;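 active = inhibition above the mean of all tested compounds plus 3 SD, cutoff set per campaign, cut at about 30% in these data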;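 also: 0% = DMSO wells and 100% = unlabeled Bim-BH3 peptide competitor; inhibitors lower millipolarization by displacing the labeled peptide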
Target sequence (Q07817 whole entry, looked up): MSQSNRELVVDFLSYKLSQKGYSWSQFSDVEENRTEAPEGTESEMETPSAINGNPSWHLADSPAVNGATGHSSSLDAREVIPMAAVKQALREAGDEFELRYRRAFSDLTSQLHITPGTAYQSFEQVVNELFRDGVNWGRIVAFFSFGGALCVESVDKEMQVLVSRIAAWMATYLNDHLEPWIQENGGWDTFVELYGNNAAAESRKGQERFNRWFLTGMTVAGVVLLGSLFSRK
eLon inh: inhibitors of E. coli Lon protease, primary screen, biochemical, fluorescence polarization; P0A9M0; purified E. coli Lon protease; inhibition, % at 7.94 µM; 360,000 tested, 0.42% active; in the data active = inhibition above about 13%, passing the limit was not always enough;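 also: 0% = enzyme with probe and DMSO and 100% = no enzyme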
EBV gp42 block: Epstein-Barr virus gp42 inhibitors, primary screen, biochemical, uHTS, fluorescence polarization; Glycoprotein 42 (Epstein-Barr virus (strain AG876)), Q1HVG2; Fluorescence polarization binding assay, mP read-out; 220,000 tested, 0.42% active; AID 1085, 2008; inhibition, % (tested at 21.74 µM); in the data active = inhibition above about 50%
MEX-5 binding: MEX-5 zinc finger RNA-binding disruptors – biochemical, C. elegans, fluorescence polarization, MLPCN library, primary screen; Zinc finger protein mex-5 (Caenorhabditis elegans), Q9XUB2; AID 1832, 2009; 300,000 tested, 0.38% active; activity score (negative = inhibition of binding), % at 10 µM; MEX-5/FITC-TCR2 RNA binding; stronger effect = lower value;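 active = inhibition past about -25% in most replicates, and total fluorescence under double the plate's negative control median, limit read from the data; inconclusive = replicates evenly split on the limit, or fluorescence at least double controls; inactive = too little inhibition in most replicates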;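 also: 0% = DMSO and -100% = 5 µM competing unlabeled TCR2 RNA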
GLD-1 TGE inh: GLD-1/TGE RNA complex disruptors, primary screen, biochemical, fluorescence polarization. Female germline-specific tumor suppressor gld-1 (Caenorhabditis elegans), Q17339. purified GLD-1 + fluorescein TGE RNA. inhibition, % at 5.96 µM. 320,000 tested, 0.44% active. AID 2280, 2010;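 active = percent inhibition above a per-plate cutoff, the plate mean of test compounds plus 3 SD, cut at about 30% in these data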;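 also: 0% = DMSO wells with GLD-1 and probe and 100% = wells lacking GLD-1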
Target sequence (Q17339 whole entry, looked up): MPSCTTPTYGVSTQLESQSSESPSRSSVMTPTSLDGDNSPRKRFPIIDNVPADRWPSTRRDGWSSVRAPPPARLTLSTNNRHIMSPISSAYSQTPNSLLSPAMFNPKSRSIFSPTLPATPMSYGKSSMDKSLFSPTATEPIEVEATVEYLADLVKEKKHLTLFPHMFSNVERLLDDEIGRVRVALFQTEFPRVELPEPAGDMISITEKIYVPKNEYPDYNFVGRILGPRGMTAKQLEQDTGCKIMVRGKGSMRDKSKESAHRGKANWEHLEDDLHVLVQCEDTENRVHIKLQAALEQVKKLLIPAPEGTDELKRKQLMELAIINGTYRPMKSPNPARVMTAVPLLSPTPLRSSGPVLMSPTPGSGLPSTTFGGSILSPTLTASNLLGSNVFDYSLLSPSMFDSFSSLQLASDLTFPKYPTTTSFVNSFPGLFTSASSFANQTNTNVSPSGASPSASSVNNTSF
* = called active by the depositor; i = inactive; ? = inconclusive; nt = no result shown.

SMILES | MCL1 BIM primary | Bcl-xL primary | eLon inh | EBV gp42 block | MEX-5 binding | GLD-1 TGE inh
CCN1CCN(CC(=O)N2N=C(c3cccs3)CC2c2ccc(OC)c(OC)c2)C(=O)C1=O (stereo unspecified) | 5.7 | -0.7 | 1.3 | 64.4* | -1.2 | 6.7
COc1ccc(-n2cc(CNCc3cnc4ccccn34)c(-c3cccc(F)c3)n2)cc1 | -0.6 | 6.1 | -14.5 | 3.6 | -36.5* | -5.0
CC(C)(C)c1csc(Sc2ncccc2[N+](=O)[O-])n1 | -5.7 | 2.5 | 14.7 | -6.7 | -0.6 | 3.6
CCN1CCN(CC(=O)N2N=C(c3cccs3)CC2c2ccc(F)cc2)C(=O)C1=O (stereo unspecified) | -4.2 | -3.1 | 0.4 | -6.6 | 0.1 | 3.4
O=C1c2cccc3c(N4CCCCC4)ccc(c23)C(=O)N1c1cccc(O)c1 | -0.2 | 34.0* | -133.8 | 24.9 | 14.2 | 7.8
O=C(N/N=C/c1cccc(OC(=O)c2cccc(Br)c2)c1)c1ccncc1 | 0.6 | -0.8 | 7.3 | nt | 2.7 | -2.6
CCC(=NOCc1ccccc1)C(=O)NNS(=O)(=O)c1ccc(C)cc1 | nt | nt | 5.8 | nt | nt | nt
COC/C=C/C1=CC2=CC(=O)C(C)(OC(=O)c3cnc4ccccc4n3)C(=O)C2=CN1CCc1ccccn1 (stereo unspecified) | 55.1* | 51.8* | nt | nt | -14.8 | 31.5*
CC(C(=O)Nc1cccnc1)N1C(=O)C2C3C=CC(C3)C2C1=O (stereo unspecified) | 6.3 | 89.2* | -1.1 | -0.3 | -0.1 | -3.6
c1ccc2nc(N3CCCC3)c(N3CCCC3)nc2c1 | 44.4* | 38.7* | -1.0 | 3.5 | 2.5 | 22.2
O=C(N/N=C/c1cccc([N+](=O)[O-])c1)c1nc2ccccc2c(=O)[nH]1 | -0.8 | 3.5 | 3.0 | -11.2 | 1.6 | 7.3
O=C1CCCC2=C1C(c1ccc(O)c(O)c1)c1c(ccc3ncccc13)N2 (stereo unspecified) | 52.1* | 35.7* | 9.1 | 7.4 | -9.3 | 0.6
Cc1[nH][nH]c(=O)c1N=Nc1ccc(S(N)(=O)=O)cc1 | 2.2 | 0.7 | -5.5 | nt | -58.9* | 1.0
CCOC(=O)N1CC=C2C(C#N)=C(N)C(C#N)(C#N)[C@H](c3cccs3)C2C1 (stereo partly specified) | 11.0 | 19.9 | -0.8 | -6.5 | -20.6 | 4.2
Cc1cc(-c2cccs2)c2c(N)c(C(=O)c3ccc4c(c3)OCO4)sc2n1 | -35.0 | -5.8 | -34.6 | 132.5* | -9.5 | -21.6
CCOC(=O)c1cc2c(c(-c3cccc(-c4cc5ccccc5o4)c3)n1)[C@@H](CCO)N(S(=O)C(C)(C)C)C2 (stereo partly specified) | nt | nt | -18.1 | nt | nt | nt
O=C(COC(=O)c1ccccn1)Nc1ncc(C(F)(F)F)cc1Cl | 1.3 | 2.6 | -9.3 | -6.9 | -7.1 | 9.5
Oc1[nH]c2ccccc2c1N=Nc1ccccc1F | -260.8 | -108.4 | i | -231.2 | ? | -142.9
CC(C)N(C(=O)C[n+]1ccc(/C=N/O)cc1)C(C)C | -3.2 | 0.8 | -276.5 | 76.6* | -0.4 | 5.6
COc1ccc(C(=O)Nc2ccc(C(=O)N3CCCCC3C)cc2)c(OC)c1OC (stereo unspecified) | 12.4 | 3.0 | -4.9 | nt | 1.1 | 0.3
CC(NS(=O)(=O)c1cccc(Cl)c1)C(=O)N(C)C1CCN(C)CC1 (stereo unspecified) | 0.2 | -2.5 | 3.6 | -6.4 | 0.3 | 0.8
N#CC1=C(N)OC2=C(CC/C2=C\c2ccc(F)cc2)C1c1ccc(F)cc1 (stereo unspecified) | -158.2 | -41.5 | nt | 61.4* | -2.0 | -7.0
CCNC(=O)c1cc2c(=O)n3cccc(C)c3nc2n(CCc2ccccc2)c1=N | 6.5 | 15.8 | 5.6 | -13.8 | -65.8* | -1.8
COc1ccc(CNC(=O)c2cnc3cc(C)ccn3c2=O)cc1 | 5.2 | 3.9 | -6.5 | -9.0 | -28.1* | -20.1
Cc1cccn2c(=O)c3cc(C(N)=S)c(=N)n(CCCOC(C)C)c3nc12 | 34.8 | 33.8* | -21.7 | -7.1 | -7.9 | -1.9
SMILES | MCL1 BIM primary | Bcl-xL primary | eLon inh | EBV gp42 block | MEX-5 binding | GLD-1 TGE inh
CC(C)(C)c1ccc(C(=O)N2CCC2(C)C(=O)NCc2cccs2)cc1 (stereo unspecified) | nt | nt | 6.0 | nt | nt | nt
O=C(NC1CC1)C1=C[C@@H](c2c[nH]c3ccccc23)C[C@@H](OCc2ccc(CO)cc2)O1 | -1.7 | 38.8* | -16.5 | 6.1 | 3.3 | -15.1
CN1CCN(c2nc(-c3ccccc3)nc(-c3ccccc3)c2C#N)CC1 | 0.4 | 2.5 | -1.9 | 1.7 | -25.5* | 8.4
O=C(NCc1ccc2[nH]c3c(c2c1)CCCC3)c1ccc(S(=O)(=O)N2CCOCC2)cc1 | -3.7 | 3.1 | 2.1 | 6.7 | 2.2 | 5.4
O=C(N/C(=C\c1ccco1)C(=O)N1CCCC1)c1ccccc1 | 40.9* | 40.5* | -5.0 | nt | -0.7 | 7.3
CC(=O)c1c(O)cc(O)cc1CC(=O)O | 32.3 | 27.1 | -6.7 | 42.5 | -28.8* | 20.4
Oc1[nH]c2ccccc2c1N=Nc1ccc(F)cc1 | -190.8 | -70.2 | i | -121.6 | -61.6* | -27.4
C=CCNC(=S)Nc1cc(Cl)ccc1OC | 24.1 | 5.4 | 2.3 | -12.5 | -39.6* | 3.8
CSCCC(NC(=O)c1ccccc1Br)C(=O)N1CCCCCCC1 (stereo unspecified) | 1.5 | 0.3 | -3.8 | nt | -1.6 | 4.2
C/C(=N/O)c1no[n+]([O-])c1/C(C)=N\O | 1.4 | 4.9 | 2.7 | -21.3 | -1.6 | 0.7
Cc1cc(Cl)ccc1OCC(=O)NCC(=O)N/N=C/c1ccco1 | 1.8 | 1.5 | -2.3 | -20.9 | 0.4 | -0.9
CCN1C(=O)/C(=C\c2ccc(-c3ccc([N+](=O)[O-])cc3OC)o2)SC1=Nc1cccc(C(=O)O)c1 | nt | nt | -2.9 | 81.2* | -6.6 | nt
CC1Cc2nc(SCC(=O)NCC3CCCO3)n(-c3ccc(F)cc3)c(=O)c2S1 (stereo unspecified) | -1.2 | 64.1* | 5.2 | nt | -1.8 | 0.0
CCOC(=O)C1CCN(S(=O)(=O)c2ccc3c(c2)CCN3C(=O)C2CCC2)CC1 | -0.3 | -2.0 | -5.7 | nt | 0.6 | -0.6
C=CCn1c(O)c(CN2CCN(Cc3ccccc3)CC2)c(C)c(C#N)c1=O | 24.8 | 28.9 | 9.4 | -12.0 | -4.7 | 23.4
Cc1cc(NC(=O)COC(=O)CCS(=O)(=O)c2ccc(Cl)cc2)no1 | 7.0 | 8.0 | 10.8 | nt | 0.4 | 9.4
CC1CCN(CC(=O)N2c3ccccc3CC2C)CC1 (stereo unspecified) | 1.5 | 5.5 | -2.5 | -20.4 | -1.7 | -0.5
O=[N+]([O-])c1cccc(CSc2nnc(Cc3ccccc3)n2-c2ccc(F)cc2)c1 | 0.6 | 2.5 | 2.9 | -11.1 | 3.6 | 5.2
CCN(CC)CCCNc1cc(C(F)(F)F)c(C#N)c2nc3ccccc3n12 | 41.6* | 37.5* | -19.4 | nt | -9.0 | 19.8
